The record followed here is PubChem BioAssay (Tox21).

Experiment [1] can be described thus: qHTS assay to identify small molecule agonists of the androgen receptor (AR) signaling pathway in the presence of an antagonist - cell viability counter screen (AID 1259379). Further: nearly all actives have a fitted effect of over 25% in size. Further: potency means the concentration at half of the fitted maximal effect. Summed up:
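In MDA-kb2 cells (human breast carcinoma, MMTV-luciferase), compounds at 15 concentrations plus 3.0uM nilutamide; 16 hr, 37C, 0% CO2; CellTiter-Fluor fluorescence read for viability.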
Background: In qHTS, concentration-response curves come from the screen itself.

A short description of experiment [2]: qHTS assay to identify small molecule agonists of the estrogen receptor beta (ER-beta) signaling pathway - cell viability counter screen (AID 1259380). Further: nearly all actives have a fitted effect of over 30% in size. Further: potency means the concentration at half of the fitted maximal effect. Summed up:
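Viability of ER-beta-UAS-bla HEK293T cells was determined by CellTiter-Glo luminescence following 16 hr treatment with test compounds at 37C.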

Experiment [3] can be described thus: qHTS assay to identify small molecule antagonists of the estrogen receptor beta (ER-beta) signaling pathway - cell viability counter screen (AID 1259382). Further: nearly all actives have a fitted effect of over 55% in size. Further: potency means the concentration at half of the fitted maximal effect. Summed up: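 Tox21 10K library tested in qHTS format on ER-beta-bla HEK293T cells stimulated with 1nM E2; 16 hr treatment at 37C. Same-well CellTiter-Glo luminescence served as the cell viability measure.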

Experiment [4] concerns the target Estrogen receptor (Homo sapiens) (UniProt P03372). The experiment in a line: qHTS assay to identify small molecule agonists of the estrogen receptor alpha (ER-alpha) signaling pathway in the presence of an antagonist (AID 1259383; calls by dose curve; further: top concentration of the series differs between compounds; nearly all actives have a fitted effect of over 15% in size). Summed up:
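In VM7Luc4E2 cells, 4,000 per well, compounds at 15 concentrations were co-incubated 22hr at 37C with 10.0nM final ICI-182,780. Luminescence from the stably transfected 4×ERE-luciferase reporter was recorded 30min after ONE-Glo addition.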

Experiment [5] is described as follows: qHTS assay to identify small molecule agonists or antagonists of the thyroid stimulating hormone receptor (TSHR) signaling pathway - wild type cell line counter screen (AID 1259384; calls by dose curve). A digest of the protocol:
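Counter screen in untransfected Hek293: compounds (15-point titration, triplicate) plus phosphodiesterase inhibitor Ro20-1724 added after 18 h plating; 30 min RT. Intracellular cAMP via competitive d2/cryptate immunoassay, 1 h incubation.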

Experiment [6] deals with Thyrotropin receptor (Homo sapiens) (UniProt P16473). The experiment in a line: qHTS assay to identify small molecule antagonists of the thyroid stimulating hormone receptor (TSHR) signaling pathway (AID 1259385; calls by dose curve; further: nearly all actives have a fitted effect of over 20% in size). Summed up: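 Antagonist mode: compound-treated TSHR-expressing HEK293 cells were stimulated with 1.5 ng/mL TSH (final) in presence of Ro20-1724 for 30 min at RT. HTRF cAMP detection after 1 h; each compound tested at 15 concentrations, triplicate.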

Experiment [7] can be described thus: qHTS assay to identify small molecule agonists of the estrogen receptor alpha (ER-alpha) signaling pathway in the presence of an antagonist - cell viability counter screen (AID 1259386).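 Further: cells exposed to compounds for 22 h at 37 °C before the viability read; nearly all actives have a fitted effect of over 30% in size.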 Further: potency means the concentration at half of the fitted maximal effect. A digest of the protocol:
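Fluorescent CellTiter-Fluor viability signal from VM7Luc4E2 cells, with the reagent added during the final hour of a 22hr compound exposure at 37C in the presence of 10.0nM ICI-182,780.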

Experiment [8] deals with Progesterone receptor (Homo sapiens) (UniProt P06401). The experiment in a line: qHTS assay to identify small molecule agonists of the progesterone receptor (PR) signaling pathway (AID 1346784; calls by dose curve; further: nearly all actives have a fitted effect of over 30% in size; further: potency means the concentration at half of the fitted maximal effect). A digest of the protocol: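 Agonist mode, quantitative HTS format in a HEK 293T line expressing a UAS-controlled beta-lactamase reporter; 16 hr compound exposure at 37C in 2% charcoal-stripped FBS, then LiveBLAzer B/G FRET fluorescence.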

The nature of experiment [9]: qHTS assay to identify small molecule agonists of the progesterone receptor (PR) signaling pathway - cell viability counter screen (AID 1346799; calls by dose curve; further: nearly all actives have a fitted effect of over 45% in size; further: potency means the concentration at half of the fitted maximal effect). Summed up: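 Counter screen for cytotoxicity: compound-treated PR-UAS-bla HEK293T cells (16 hr, 37C, 5% CO2) were assayed with CellTiter-Glo, luminescence measured after 30 min at room temperature.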
Experiment [10] can be described thus: qHTS assay to identify small molecule antagonists of the TGF-beta/Smad signaling pathway - cell viability counter screen (AID 1346824). Further: nearly all actives have a fitted effect of over 50% in size. A digest of the protocol: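 Cytotoxicity counter-screen run in the same wells as the beta-lactamase Smad reporter read: CellTiter-Glo luminescence after 30 min at room temperature. HEK 293T SBE-bla cells had 5 hr compound exposure at 37 C with TGF-beta1 (0.25 ng/mL stock).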

The nature of experiment [11]: qHTS assay to identify small molecule agonists of the TGF-beta/Smad signaling pathway (AID 1346859; active means well fitted activation curve with a large enough effect in the signal ratio in the repeat runs, not every such curve was filed as active; the % refers to the signal ratio; further: series mostly up to about 77 µM). Summed up:
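Smad-responsive beta-lactamase reporter cells (HEK 293T) received compounds from DMSO stocks after overnight attachment, were incubated 5 hr, then treated 2 hr with FRET substrate before dual-emission fluorescence measurement (405 nm excitation).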

Experiment [12] in a line: Human pregnane X receptor (PXR) small molecule agonists, qHTS cell viability counter screen (AID 1346977). Further: nearly all actives have a fitted effect of over 50% in size. Further: potency means the concentration at half of the fitted maximal effect. Summed up:
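Measures live-cell protease fluorescence (CellTiter-Fluor) in PXR-Luc HepG2 cells treated 24hr with compounds at 37C. Cells had 5hr to attach before pin transfer of DMSO solutions.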

Experiment [13] has as its target Progesterone receptor (Homo sapiens) (UniProt P06401). The experiment in a line: qHTS assay to identify small molecule antagonists of the progesterone receptor (PR) signaling pathway (AID 1346795; active means well fitted inhibition curve with a large enough effect in the signal ratio in the repeat runs, not every such curve was filed as active; the % refers to the signal ratio; further: potency means the concentration at half of the fitted maximal effect). Summed up: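 HEK293T PR-UAS-bla reporter cells in charcoal-stripped serum (2%) received compound after a 6 hr settling period, followed by R5020 agonist at 1 nM final; 16 hr incubation preceded the FRET substrate step and fluorescence measurement.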

Experiment [14] can be described thus: qHTS assay to identify small molecule antagonists of the progesterone receptor (PR) signaling pathway - cell viability counter screen (AID 1346798). Further: nearly all actives have a fitted effect of over 50% in size. Further: potency means the concentration at half of the fitted maximal effect. A digest of the protocol: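 Same-well multiplex: after 16 hr at 37C with compound and R5020 stimulation, HEK293T cells carrying a UAS-bla reporter received LiveBLAzer substrate (2 hr RT), then CellTiter-Glo (30 min RT) for luminescent viability.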

Experiment [15] is described as follows: qHTS assay to identify small molecule agonists of the TGF-beta/Smad signaling pathway - cell viability counter screen (AID 1346829). Further: top concentration of the series differs between compounds; nearly all actives have a fitted effect of over 45% in size. Summed up:
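Same-well cytotoxicity: CellTiter-Glo added after the 2 hr room-temperature beta-lactamase substrate step, luminescence measured 30 min later; cells had 5 hr of compound at 37 C.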

The target in experiment [16] is Estrogen receptor beta (Homo sapiens) (UniProt Q92731). The experiment in a line: qHTS assay to identify small molecule agonists of the estrogen receptor beta (ER-beta) signaling pathway (AID 1259377; active means well fitted activation curve with a large enough effect in the signal ratio in the repeat runs, not every such curve was filed as active; the % refers to the signal ratio). Summed up: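 A UAS-controlled beta-lactamase reporter in ER-beta-UAS-bla HEK293T cells reports receptor activation. Compounds act for 16 hr at 37C in 2% charcoal-stripped serum, and a FRET substrate is read by fluorescence after 2 hours.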

Experiment [17] concerns the target Androgen receptor (Homo sapiens) (UniProt P10275). The experiment in a line: qHTS assay to identify small molecule agonists of the androgen receptor (AR) signaling pathway in the presence of an antagonist (AID 1259381; calls by dose curve; further: nearly all actives have a fitted effect of over 15% in size). Summed up: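 Here, 15-concentration compound series were pin-transferred onto MDA-kb2 MMTV-luciferase cells already dosed with nilutamide (3.0uM final). After 16hr at 37C, ONE-Glo was added and luminescence read 30min later at room temperature.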

Experiment [18] has as its target Thyrotropin-releasing hormone receptor (Homo sapiens) (UniProt P34981). The experiment in a line: qHTS assay to identify small molecule antagonists of the thyrotropin-releasing hormone receptor (TRHR) signaling pathway (AID 1346877; active means well fitted inhibition curve with a large enough effect in the repeat runs, not every such curve was filed as active; further: series mostly up to about 51 µM). Summed up:
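In this cell-based calcium flux format, HEK293 cells expressing TRHR received test compound for 5 min before the agonist TRH (1 nM final). Dye loading lasted 2 h at 37 °C.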

For experiment [19] the target is unchanged. The experiment in a line: qHTS assay to identify small molecule agonists of the thyrotropin-releasing hormone receptor (TRHR) signaling pathway (AID 1346891; calls by dose curve; further: series mostly up to about 58 µM). A digest of the protocol: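 Agonist-mode calcium mobilisation screen: TRHR-transfected HEK293 cells cultured overnight (18 h), dye-loaded for 2 h at 37 °C, exposed to compounds, and monitored by fluorescence for 3 min.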

Where “and” joins values, the source holds several entries; their conditions need not be identical. Equal values may be shown once. Inconclusive results are not listed. More than one record can exist for a structure, and the calls need not agree. Calls of active or inactive are those of the source. Unless noted, the call rests on the fitted dose curve; in most records, active means well fitted curve in the direction sought with a large enough effect in the repeat runs; inconclusive means weak or mixed curves; inactive means no such curve, though single readings can be large; an effect the other way counts as inactive or inconclusive.

Androgen receptor (Homo sapiens), sequence (P10275 whole entry, looked up): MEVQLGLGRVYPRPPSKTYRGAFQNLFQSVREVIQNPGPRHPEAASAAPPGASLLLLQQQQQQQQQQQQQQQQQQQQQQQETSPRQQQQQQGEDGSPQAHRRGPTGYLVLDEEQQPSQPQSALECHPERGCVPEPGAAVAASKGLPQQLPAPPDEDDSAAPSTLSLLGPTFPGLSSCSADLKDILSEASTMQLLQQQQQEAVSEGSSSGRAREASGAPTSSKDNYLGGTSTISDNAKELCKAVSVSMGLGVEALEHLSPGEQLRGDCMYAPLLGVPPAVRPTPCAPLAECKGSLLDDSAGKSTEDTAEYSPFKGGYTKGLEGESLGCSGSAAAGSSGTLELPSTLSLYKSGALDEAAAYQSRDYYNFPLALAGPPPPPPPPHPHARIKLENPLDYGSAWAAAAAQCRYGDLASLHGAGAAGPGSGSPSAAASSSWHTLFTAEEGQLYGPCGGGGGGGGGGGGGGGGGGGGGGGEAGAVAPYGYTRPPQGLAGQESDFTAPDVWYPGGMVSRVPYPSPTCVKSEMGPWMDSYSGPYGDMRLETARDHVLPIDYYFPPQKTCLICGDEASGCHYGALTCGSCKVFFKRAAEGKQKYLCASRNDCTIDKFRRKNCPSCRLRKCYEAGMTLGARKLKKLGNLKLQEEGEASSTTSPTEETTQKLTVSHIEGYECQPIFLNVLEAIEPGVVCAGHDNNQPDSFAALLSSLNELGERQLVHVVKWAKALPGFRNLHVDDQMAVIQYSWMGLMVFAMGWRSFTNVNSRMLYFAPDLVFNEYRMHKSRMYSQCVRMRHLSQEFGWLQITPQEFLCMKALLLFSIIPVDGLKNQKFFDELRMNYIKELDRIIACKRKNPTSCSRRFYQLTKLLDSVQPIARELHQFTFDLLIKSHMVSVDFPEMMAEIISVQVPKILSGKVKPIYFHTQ
Estrogen receptor (Homo sapiens), sequence (P03372 whole entry, looked up): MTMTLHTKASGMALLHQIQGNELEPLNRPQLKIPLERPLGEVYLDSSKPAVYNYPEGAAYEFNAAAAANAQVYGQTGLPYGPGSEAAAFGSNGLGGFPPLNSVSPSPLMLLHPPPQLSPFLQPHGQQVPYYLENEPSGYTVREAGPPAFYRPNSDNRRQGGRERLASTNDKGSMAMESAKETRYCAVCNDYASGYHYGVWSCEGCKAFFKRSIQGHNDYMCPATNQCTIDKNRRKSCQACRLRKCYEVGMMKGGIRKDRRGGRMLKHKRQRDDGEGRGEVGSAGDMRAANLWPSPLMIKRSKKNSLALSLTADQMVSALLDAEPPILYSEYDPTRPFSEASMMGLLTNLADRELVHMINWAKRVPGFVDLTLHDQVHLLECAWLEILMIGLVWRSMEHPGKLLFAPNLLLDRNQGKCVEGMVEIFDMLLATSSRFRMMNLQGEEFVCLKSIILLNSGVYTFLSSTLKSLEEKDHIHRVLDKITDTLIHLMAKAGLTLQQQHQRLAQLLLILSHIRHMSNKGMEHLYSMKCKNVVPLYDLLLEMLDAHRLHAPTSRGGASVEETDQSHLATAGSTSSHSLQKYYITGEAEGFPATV
Thyrotropin-releasing hormone receptor (Homo sapiens), sequence (P34981 whole entry, looked up): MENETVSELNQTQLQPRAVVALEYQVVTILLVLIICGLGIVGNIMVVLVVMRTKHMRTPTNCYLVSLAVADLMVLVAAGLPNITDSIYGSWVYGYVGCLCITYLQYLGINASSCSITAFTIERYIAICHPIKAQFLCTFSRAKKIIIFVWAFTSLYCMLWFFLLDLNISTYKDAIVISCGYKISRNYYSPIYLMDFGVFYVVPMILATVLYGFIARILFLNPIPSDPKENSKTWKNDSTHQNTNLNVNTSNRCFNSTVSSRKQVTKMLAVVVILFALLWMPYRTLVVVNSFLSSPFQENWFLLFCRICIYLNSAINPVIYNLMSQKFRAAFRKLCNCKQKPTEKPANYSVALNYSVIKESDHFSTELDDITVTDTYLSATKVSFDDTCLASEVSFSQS
Thyrotropin receptor (Homo sapiens), sequence (P16473 whole entry, looked up): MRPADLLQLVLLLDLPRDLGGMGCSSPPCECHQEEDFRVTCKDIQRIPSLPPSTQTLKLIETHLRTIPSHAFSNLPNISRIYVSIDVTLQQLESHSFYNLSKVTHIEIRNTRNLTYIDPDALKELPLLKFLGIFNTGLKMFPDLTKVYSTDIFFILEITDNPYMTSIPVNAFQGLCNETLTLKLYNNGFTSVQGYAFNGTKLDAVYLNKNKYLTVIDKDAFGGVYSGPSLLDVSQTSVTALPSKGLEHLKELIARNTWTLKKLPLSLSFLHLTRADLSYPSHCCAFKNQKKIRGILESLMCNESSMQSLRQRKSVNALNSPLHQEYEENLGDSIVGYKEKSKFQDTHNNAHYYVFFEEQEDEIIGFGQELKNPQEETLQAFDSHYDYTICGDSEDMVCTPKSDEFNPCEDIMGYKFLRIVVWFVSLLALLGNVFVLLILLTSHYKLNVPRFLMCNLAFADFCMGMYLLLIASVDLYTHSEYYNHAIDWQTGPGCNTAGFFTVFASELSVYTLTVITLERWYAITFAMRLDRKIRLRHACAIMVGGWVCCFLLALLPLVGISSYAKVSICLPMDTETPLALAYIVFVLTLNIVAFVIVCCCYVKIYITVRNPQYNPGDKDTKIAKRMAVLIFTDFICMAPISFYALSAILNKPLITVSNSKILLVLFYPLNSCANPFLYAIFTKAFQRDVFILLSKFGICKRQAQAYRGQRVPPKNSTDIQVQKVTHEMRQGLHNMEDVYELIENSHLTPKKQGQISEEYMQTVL
Progesterone receptor (Homo sapiens), sequence (P06401 whole entry, looked up): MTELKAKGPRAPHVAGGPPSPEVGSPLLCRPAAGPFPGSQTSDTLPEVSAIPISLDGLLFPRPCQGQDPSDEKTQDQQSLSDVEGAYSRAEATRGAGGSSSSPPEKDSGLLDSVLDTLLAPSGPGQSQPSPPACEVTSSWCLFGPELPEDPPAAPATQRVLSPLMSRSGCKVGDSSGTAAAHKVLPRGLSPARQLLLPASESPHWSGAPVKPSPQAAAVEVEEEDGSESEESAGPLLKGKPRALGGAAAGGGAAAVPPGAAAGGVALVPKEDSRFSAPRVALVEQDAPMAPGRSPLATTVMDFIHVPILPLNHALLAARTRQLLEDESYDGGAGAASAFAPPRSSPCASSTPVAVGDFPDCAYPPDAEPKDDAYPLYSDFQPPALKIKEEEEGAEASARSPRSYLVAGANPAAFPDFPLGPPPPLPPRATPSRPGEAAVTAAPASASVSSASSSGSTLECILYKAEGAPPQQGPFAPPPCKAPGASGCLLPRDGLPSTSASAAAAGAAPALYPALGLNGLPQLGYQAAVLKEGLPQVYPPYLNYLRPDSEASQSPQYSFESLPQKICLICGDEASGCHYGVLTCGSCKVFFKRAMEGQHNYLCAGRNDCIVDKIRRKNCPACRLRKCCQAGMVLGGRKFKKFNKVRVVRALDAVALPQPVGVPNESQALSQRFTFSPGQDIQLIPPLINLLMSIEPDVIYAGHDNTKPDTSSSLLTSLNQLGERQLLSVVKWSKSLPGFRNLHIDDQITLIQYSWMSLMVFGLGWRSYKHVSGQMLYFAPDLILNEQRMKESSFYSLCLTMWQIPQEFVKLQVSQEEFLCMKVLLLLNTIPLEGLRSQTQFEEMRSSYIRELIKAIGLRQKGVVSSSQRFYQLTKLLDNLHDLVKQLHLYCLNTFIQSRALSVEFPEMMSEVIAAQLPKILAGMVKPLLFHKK
Estrogen receptor beta (Homo sapiens), sequence (Q92731 whole entry, looked up): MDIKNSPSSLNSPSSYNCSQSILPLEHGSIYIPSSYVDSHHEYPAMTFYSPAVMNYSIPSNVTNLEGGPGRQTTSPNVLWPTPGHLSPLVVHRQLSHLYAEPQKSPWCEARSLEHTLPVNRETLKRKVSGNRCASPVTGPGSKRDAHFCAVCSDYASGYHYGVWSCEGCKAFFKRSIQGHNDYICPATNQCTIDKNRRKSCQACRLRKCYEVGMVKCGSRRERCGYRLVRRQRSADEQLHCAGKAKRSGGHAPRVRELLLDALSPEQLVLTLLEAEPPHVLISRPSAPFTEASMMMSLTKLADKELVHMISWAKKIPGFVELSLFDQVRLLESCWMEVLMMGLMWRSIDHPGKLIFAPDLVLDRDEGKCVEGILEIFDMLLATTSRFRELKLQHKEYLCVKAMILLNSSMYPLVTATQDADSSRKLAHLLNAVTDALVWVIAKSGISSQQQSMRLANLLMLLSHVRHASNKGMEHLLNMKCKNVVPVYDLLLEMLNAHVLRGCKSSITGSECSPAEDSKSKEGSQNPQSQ

In the case of `CN[C@H]1CC[C@@H](c2ccc(Cl)c(Cl)c2)c2ccccc21`, the Potency entry in experiment [1], in experiment [4], in [5], in [6], in [7] and in [8] was “inactive” each time. Also, the Potency result in experiment [9] and in experiment [10] was “inactive” in each case. The values for the Potency in experiment [2], in experiment [3] and in experiment [12] were 29.8 µM (active), 18.8 µM (active) and 29.8 µM (active), respectively. The molecule was called inactive in [11].

Turning to `O=C(O)c1ccccc1`, the Potency result in experiment [1], in experiment [2], in experiment [3], in experiment [4], in experiment [5] and in experiment [6] was “inactive” throughout. Besides, the Potency entry in experiment [7], in [13], in [14], in [9], in experiment [15] and in experiment [12] was “inactive” throughout. In experiment [8], the Potency result was “inactive and 596 nM (active)”. Moreover, the outcome in experiment [11] was inactive.

As for `Nc1c(N=Nc2ccc(-c3ccc(N=Nc4cc(S(=O)(=O)O)c5ccccc5c4N)cc3)cc2)cc(S(=O)(=O)O)c2ccccc12`, the Potency result in experiment [16], in experiment [3], in [8], in experiment [13], in [14] and in experiment [9] was “inactive” in each case. In experiment [15], the Potency entry is “inactive”. Further, the Potency in experiment [1] is 24.3 µM (active); in experiment [7] it was 17.2 µM (active); in [12], 8.63 µM (active). In [11], the molecule was called inactive.

In the case of `CCCCCCc1ccc(O)cc1O`, the Potency result in experiment [1], in experiment [17], in [5], in [6], in [7] and in [8] was “inactive” throughout. The Potency entry in experiment [15], in [18], in experiment [19] and in experiment [12] was “inactive” each time. In addition, the Potency in [2] was 48.7 µM (active) and 48.6 µM (active); in experiment [3] it was 48.7 µM (active) and inactive; in experiment [13], 27.4 µM (active) and 27.3 µM (active) and 23.7 µM (active). The molecule was classed as inactive in experiment [11].

`CC(=O)CCC(=O)O`: the Potency result in experiment [1], in [2], in experiment [3], in [4], in experiment [5] and in experiment [6] was “inactive” in each case. Moreover, the Potency result in [7], in experiment [14], in [9], in experiment [15] and in experiment [12] was “inactive” in each case. Moreover, the call in [11] was inactive.

With `CCN(Cc1c(F)cccc1Cl)c1c([N+](=O)[O-])cc(C(F)(F)F)cc1[N+](=O)[O-]`, the Potency entry in [1], in [4], in experiment [7], in experiment [8], in experiment [15] and in [18] was “inactive” each time. Moreover, the Potency entry in experiment [19] and in [12] was “inactive” in each case. The Potency is 30.6 µM (active) in experiment [2], 43.3 µM (active) in experiment [3], 21.7 µM (active) in experiment [14] and 8.63 µM (active) in experiment [9]. Further, in experiment [11], the call was inactive.

For the molecule `Cc1ncc([N+](=O)[O-])n1CCO`, the Potency entry in [1], in experiment [2], in experiment [3], in experiment [4], in experiment [5] and in experiment [6] was “inactive” each time. Moreover, the Potency entry in [7], in experiment [8], in experiment [13], in experiment [14], in [9] and in [10] was “inactive” in each case. For the same molecule, the Potency entry in experiment [15], in experiment [18], in experiment [19] and in experiment [12] was “inactive” throughout. For the same molecule, the outcome in experiment [11] was inactive.

`CN1CCc2cccc3c2[C@H]1Cc1ccc(O)c(O)c1-3`: the Potency in experiment [1] is 55 µM (active) and 22.8 µM (active) and 26.6 µM (active); in experiment [2] it was 55 µM (active) and 20.4 µM (active); in [3], 30.9 µM (active) and 20.4 µM (active) and inactive; in experiment [7], 49.1 µM (active) and 22.8 µM (active) and 26.6 µM (active); in [12], 43.7 µM (active) and 18.1 µM (active) and 29.8 µM (active). Further, the Potency result in [4], in [5], in [6], in experiment [8], in [14] and in [15] was “inactive” each time. Besides, the Potency result in experiment [18] and in experiment [19] was “inactive” in each case. Also, the molecule was called inactive in experiment [11].
